# Compound activity (PubChem BioAssay)
# TTR transcr act – increases transthyretin transcription; SH-SY5Y TTR promoter Gaussia luciferase, luminescence; 100% = recombinant luciferase protein wells; activation, % at 16.7 µM; hit rate 1.3% among 92,000;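 active means activation above the mean of all tested compounds plus 3 SD, cut at about 9.5% in these data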;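 further: cells exposed to compounds for one day before reading; 0% = median of all test compound wells on the plate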
# HuH7 TTR inh – decreases TTR transcription in HuH7 cells in activator counter-screen. inhibition, % at 16.7 µM. hit rate 4% among 1,100. shares compounds with TTR transcr act. HuH7 TTR promoter-Gaussia luciferase reporter, luminescence;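 active means average inhibition above the solvent-only control wells' mean plus 3 SD, cut at about 15% in these data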;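 further: 0% = cells with DMSO only and 100% = cells with inhibitor control FD; inhibitors lower well luminescence so higher value means more inhibition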
# TTR up confirm – confirmation of human transthyretin transcription activators | shares compounds with TTR transcr act | SHSY5Y TTR promoter Gaussia luciferase, luminescence; 100% = purified Lucia enzyme wells, no cells | activation, % at 16.7 µM | 1,100 tested, under 10 active;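 active means mean activation above a set limit taken from the earlier primary screen, cut at about 11% in these data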;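 further: 0% = DMSO-treated cells and 100% = recombinant Lucia luciferase without cells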
# Numbers without * were called inactive. Many of the other results were omitted from the sample, so hits are more common in it than they were.
SMILES,TTR transcr act,others
CCn1c2ccc(CC(=O)O)cc2c2cc(CC(=O)O)ccc21,0,
COc1ccc(CN(C)CCCn2cnc3c(OCc4ccccc4)ncnc32)cc1,-1,
Cc1sc2ncnc(Nc3ccc(N4CCOCC4)cc3)c2c1-c1ccccc1,-1,
COc1ccc([C@H]2N[C@]3(CCCN(Cc4cccn4C)C3=O)[C@H]3C(=O)N(C)C(=O)[C@@H]23)cc1,0,
CCCCNC(=O)C[C@H]1C[C@@]2(C(=O)OCC)CCCC3=C2N(CCC3)C1=O,-1,
COC(=O)[C@@H]1N=C(c2ccc(OC)cc2)O[C@]12C(=O)N(Cc1cn(-c3ccccc3)nn1)c1cccc(Cl)c12,0,
O=C(N/N=C\C=C\c1ccco1)c1cc(-c2ccc3ccccc3c2)n[nH]1,3,
COC(=O)[C@]12C[C@H](CC(=O)NCCCN3CCCC3=O)C(=O)N(Cc3ccco3)C1=C[C@H](C1CCCC1)O[C@@H]2C,0,
CC(C)NC(=O)CSc1nnc(-c2ccncc2)n1-c1ccccc1,1,
O=C(NC1CCCCC1)C(c1ccco1)N(Cc1cccs1)C(=O)Cn1nnc2ccccc21 (stereo not given),-3,
O=C(O)CCNS(=O)(=O)c1ccc2ccccc2c1,1,
Cc1sc2ncnc(NCC(c3ccco3)N(C)C)c2c1C (stereo not given),-1,
COC(=O)c1ccc(Cl)cc1N(Cc1c(F)cccc1Cl)S(C)(=O)=O,2,
O=C(NC1CCCCN(Cc2ccc(Cl)cc2)C1=O)C(c1ccccc1)c1ccccc1 (stereo not given),0,
O=C(C1CC1)N1CCN=C1SCc1cccc(F)c1,0,
O=C(c1ccccc1)N1CCN(Cc2cccc(Oc3ccccc3)c2)CC1,-2,
Cn1c(=O)c2c(nc(SCC(=O)c3ccc(F)cc3)n2C)n(C)c1=O,0,
COC(=O)[C@]12C[C@H](CC(=O)NCc3cccc(C(F)(F)F)c3)C(=O)N(Cc3ccc4c(c3)OCO4)C1=C[C@H](C(C)C)O[C@@H]2C1CC1,1,
O=C(N/C(=C/c1cccnc1)C(=O)N1CCOCC1)c1ccccc1F,20*,HuH7 TTR inh=-3;TTR up confirm=-1
CCN(CC)S(=O)(=O)c1ccc2c(c1)nc(SC(C)C(N)=O)n2-c1ccc(OC)cc1 (stereo not given),26*,HuH7 TTR inh=6;TTR up confirm=-2
COC(=O)COc1ccc(S(=O)(=O)Nc2ccc3c(c2)OCO3)cc1Cl,0,
Cc1cccc(NC(=O)CSc2nnc(C)n2Cc2ccccc2)c1,6,
O=C(CSc1nnc(-c2ccco2)o1)c1ccc([N+](=O)[O-])cc1,0,
CCOC(=O)Cc1csc(NC(=O)COc2cccc(C)c2)n1,0,
COc1ccc(-n2c3c(cc(C#N)c2=O)C(=O)CCC3)cc1,2,
SMILES,TTR transcr act,others
CC1(C)CC(=O)C=C(/C=C/c2ccccc2)C1,-1,
COC(=O)C1=C(Nc2cc(Cl)cc(Cl)c2)CSC1,0,
COc1cc(NC(=O)c2ccccc2Cl)ccc1NC(=O)c1ccco1,-2,
CCOC(=O)c1c(C)n(C)c2ccc(OCC(O)CNC(CC)CO)cc12 (stereo not given),14*,HuH7 TTR inh=-10;TTR up confirm=2
O=C(O)c1cc(-c2ccccc2)nn1CC1CC(c2cccnc2)=NO1 (stereo not given),15*,HuH7 TTR inh=-6;TTR up confirm=-1
COc1cc(NC(=S)N(C)CCC#N)c(OC)cc1Cl,11*,HuH7 TTR inh=-6;TTR up confirm=-1
CCCn1c(=N)n(CC(=O)c2cccs2)c2ccccc21,4,
COc1ccc2c(c1)OCC(O)(c1ccccc1)C2=O (stereo not given),38*,HuH7 TTR inh=-7;TTR up confirm=2
CC(=O)c1sc(-c2ccc(F)cc2)cc1NS(=O)(=O)c1ccc(C)cc1,17*,HuH7 TTR inh=-6;TTR up confirm=0
O=C1NC(Cc2ccccc2)c2nc3cc(F)ccc3c(=O)n2-c2ccccc21 (stereo not given),4,
Cc1cccc(C)c1NC(=O)CN(C)C(=O)c1cccc(S(=O)(=O)N2CCN(C)CC2)c1,15*,HuH7 TTR inh=-7;TTR up confirm=-1
O=C(CO/N=C/c1c(Cl)cccc1Cl)NNC(=O)c1cccc(Cl)c1,2,
CC(C)CC(c1nnnn1Cc1ccco1)N1CCN(C2CCCC2)CC1 (stereo not given),-2,
COC(=O)c1ccc(-c2nc(-c3ccc(Br)o3)no2)cc1,-2,
COCCNC[C@@]12CO[C@H](c3ccc(Cl)cc3)N1[C@@H](c1ccc(Cl)cc1)SC2,1,
C=CCN1C(=O)[C@@H](CC(=O)NCc2ccc(C)o2)[C@]2(C(=O)OC)CCCCC=C12,-1,
O=C(CSc1nnc(CNC(=O)c2cccc(C(F)(F)F)c2)o1)NCc1ccco1,4,
O=C(CN1CCN(S(=O)(=O)c2ccccc2F)CC1)N1CCc2ccccc2C1,2,
O=S1(=O)c2c(cccc2N2CC[C@@H](O)C2)O[C@H]2CCN1C2,-1,
Nc1nc(N)c(-c2cccc(C(F)(F)F)c2)c(Cc2cccc(C(F)(F)F)c2)n1,-2,
CCn1c(CN2CCOCC2)nnc1SCC(=O)Nc1cccc(C)c1,21*,HuH7 TTR inh=-17;TTR up confirm=-1
CCc1noc(C)c1C(=O)N(C)CC(=O)Nc1cccc(OC)c1,5,
Cc1cc(C)n(CC2CC(=O)N(c3ccc(C)c(Cl)c3)C2=O)n1 (stereo not given),1,
CCOC(=O)c1cnc2c(-c3ccccc3OC)c(C)nn2c1C,0,
CCN1C(=O)[C@H]2[C@H]3CN=C(SCc4ccc(C(=O)OC)cc4)N3[C@@](Cc3ccccc3)(C(=O)OC)[C@H]2C1=O,-1,
SMILES,TTR transcr act,others
CCOCCCNC(=O)C(NC(=O)c1ccc(NC(C)=O)cc1)c1ccc(OC)cc1 (stereo not given),4,
C=C1CCC2C(C)(C)CCC[C@]2(C)[C@H]1CC1=C(O)C(=O)C(CO)=CC1=O (stereo not given in full),-1,
COc1ccc(-c2cc3ccccc3oc2=O)cc1NC(=O)c1cccnc1,-2,
COc1cc2c(cc1NC(=O)Nc1cccc(C)c1)oc1ccccc12,1,
OCCNc1nc2ccccc2nc1NCCO,1,
O=C1NCC(Nc2ccccc2Cl)C(=O)N1 (stereo not given),2,
CCC(=O)Nc1cc(C)c(NC(=O)C23CC4CC(CC(C4)C2)C3)cn1,9.9*,HuH7 TTR inh=-17;TTR up confirm=0
COC(=O)C1NC(=O)N2C(C(=O)OC)C(C)(C)S[C@H]12 (stereo not given in full),0,
Cc1c(C2(O)CCCCC2)[nH]c2ncccc12,11*,HuH7 TTR inh=-16;TTR up confirm=0
O=C(NC(=S)Nc1ccccc1N1CCOCC1)c1ccc(Br)cc1,0,
